# Assay results published in PubChem BioAssay.
# Key:
# [1] = test system: Human papillomavirus type 1a protein E7 (residues 44-93); test: small molecules binding HPV E7 44-93 – biochemical, small-molecule microarray, residues 44-93, 635 nm fluorescence, primary screen (AID 1108); details: fluorescence 635 nm, higher = more signal;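 further: E7 fragment applied at 1 µg/mL in TBST for 1 h at 4 C; score combines spot fluorescence with its signal to noise ratio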
# [2] = hepatitis C replication reporter changes, two-sided – Huh7 cells, luciferase reporter, HCV replication inhibitor project, primary screen (AID 1109); details: Huh7 HCV replicon luciferase reporter, 48 h; higher = more signal;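 further: huh7 hepatoma cells harbouring a luciferase neomycin HCV replicon reporter; luciferase luminescence as measure of HCV replicon replication; test concentration not given here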
# [3] = biological target: Left-right determination factor 2 (Homo sapiens) (UniProt O00292); test: small molecules binding LEFTY2 protein – biochemical, small-molecule microarray, 635 nm fluorescence scan, primary screen (AID 1110); details: higher = more signal
# Chain of Left-right determination factor 2 (Homo sapiens) (O00292 whole entry, looked up): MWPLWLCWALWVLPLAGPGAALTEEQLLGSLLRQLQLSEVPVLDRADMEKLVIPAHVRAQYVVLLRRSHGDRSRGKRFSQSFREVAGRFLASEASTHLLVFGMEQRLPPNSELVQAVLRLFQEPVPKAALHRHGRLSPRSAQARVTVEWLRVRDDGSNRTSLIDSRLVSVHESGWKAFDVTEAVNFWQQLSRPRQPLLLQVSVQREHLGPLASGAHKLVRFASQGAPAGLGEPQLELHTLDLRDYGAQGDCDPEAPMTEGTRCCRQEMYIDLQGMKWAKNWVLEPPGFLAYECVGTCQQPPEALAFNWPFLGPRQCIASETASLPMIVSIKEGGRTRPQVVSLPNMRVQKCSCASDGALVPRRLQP
# [4] = biological target: Calmodulin-1 (Homo sapiens) (UniProt P0DP23); test: small molecules binding calmodulin-1 with EGTA – biochemical, small-molecule microarray, Cy5-labelled CALM1, profiling panel (AID 1111); details: Cy5-CALM1 binding fluorescence, higher = more signal;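 further: labelled calmodulin applied in Tris saline Tween buffer holding calcium plus EGTA and DTT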
# [5] = biological target: Calmodulin-1 (Homo sapiens) (UniProt P0DP23); test: small molecules binding Ca-loaded calmodulin-1 – biochemical, small-molecule microarray, Cy5-labelled CALM1, plus calcium, artefact control for SMM control-protein annotation, profiling panel (AID 1112); details: Cy5-CALM1 binding fluorescence, higher = more signal;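 further: score merges spot fluorescence with signal to noise from triplicate slides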
# [6] = probe aWnt5a binding to arrayed compounds – biochemical, biotinylated probe, 635/667 nm fluorescence, primary screen (AID 1113); details: small-molecule microarray, higher = more signal;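 further: score merges 667 nm fluorescence intensity with signal-to-noise per printed feature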
# [7] = probe aShh binding to arrayed compounds – biochemical, biotinylated probe, 635/667 nm fluorescence, primary screen (AID 1114); details: small-molecule microarray, higher = more signal;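 further: probe is biotin-labelled aShh protein from a stem cell growth factor screen; measures binding of labelled protein to compounds printed on the slide; score merges feature fluorescence at 667 nm with signal-to-noise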
# [8] = probe aNog binding to arrayed compounds – biochemical, biotinylated probe, 635/667 nm fluorescence, primary screen (AID 1115); details: small-molecule microarray, higher = more signal;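 further: probe is biotinylated aNog protein used at 0.15 µg/mL for 1 h at 4 C; z-score combines 667 nm fluorescence of each spot with its signal to noise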
# [9] = biological target: Torsin-1A-interacting protein 1 (Homo sapiens) (UniProt Q5JTV8); test: compound microarray binding of lysate hLAP1 – cell lysate, small-molecule microarray, COS7 lysate, 635/667 nm fluorescence, primary screen (AID 1116); details: 635 nm fluorescence, higher = more signal
# Chain of Torsin-1A-interacting protein 1 (Homo sapiens) (Q5JTV8 whole entry, looked up): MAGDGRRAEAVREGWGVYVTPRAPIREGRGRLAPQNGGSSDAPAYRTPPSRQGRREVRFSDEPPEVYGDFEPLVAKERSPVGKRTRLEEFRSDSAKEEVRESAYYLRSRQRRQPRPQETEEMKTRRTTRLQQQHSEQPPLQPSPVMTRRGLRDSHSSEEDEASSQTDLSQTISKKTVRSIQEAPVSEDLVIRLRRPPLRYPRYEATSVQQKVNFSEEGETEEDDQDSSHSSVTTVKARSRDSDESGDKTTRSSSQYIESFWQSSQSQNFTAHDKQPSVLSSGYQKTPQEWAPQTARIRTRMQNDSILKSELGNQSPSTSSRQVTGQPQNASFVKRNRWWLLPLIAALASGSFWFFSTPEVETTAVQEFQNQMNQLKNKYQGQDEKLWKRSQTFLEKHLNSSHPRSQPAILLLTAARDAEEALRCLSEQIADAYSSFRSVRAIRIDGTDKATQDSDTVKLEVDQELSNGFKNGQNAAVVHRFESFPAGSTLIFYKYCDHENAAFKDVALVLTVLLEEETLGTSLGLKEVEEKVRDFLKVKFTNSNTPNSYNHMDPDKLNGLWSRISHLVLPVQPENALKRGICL
# [10] = biological target: Alpha-bungarotoxin (Bungarus multicinctus) (UniProt P60615); test: compounds binding labelled alpha-BTX control protein – biochemical, small-molecule microarray, Alexa647 label, 635/667 nm fluorescence, artefact control for SMM control protein annotation, profiling panel (AID 1117); details: alpha-BTX-A647 binding fluorescence, higher = more signal
# Chain of Alpha-bungarotoxin (Bungarus multicinctus) (P60615 whole entry, looked up): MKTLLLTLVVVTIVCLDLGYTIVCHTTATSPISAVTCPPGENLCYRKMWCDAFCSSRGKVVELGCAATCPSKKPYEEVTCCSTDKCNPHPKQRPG
Compound,composite z-score [1],z-score [2],composite z-score [3],composite z-score [4],composite z-score [5],composite z-score [6],composite z-score [7],composite z-score [8],composite z-score [9],composite z-score [10]
COc1ccc([Si](C)(C)[C@@H]2[C@@H](CC(=O)N(CCO)Cc3ccccc3)O[C@]3(C(=O)N(C)c4ccccc43)[C@H]2C)cc1,0.906,-3.95,0.813,0.773,-0.193,-0.0721,0.366,0.422,0.44,0.805
CC1=C2[C@@H](CCc3ccccc3)OB(O)C[C@@H]2n2c(=O)n(-c3ccccc3)c(=O)n2C1,0.352,-1.23,0.664,0.177,-0.878,-0.096,0.133,-0.198,0.543,-0.027
O=C(CCN1CCOCC1)c1cccc(O)c1,0.591,-3.35,1.47,-0.396,-1.21,-0.0372,-0.123,-0.158,0.0422,1.4
O=C1N(CCS(=O)(=O)c2ccccc2)Cc2ccccc2C[C@]12N=C(c1ccc(OCCCO)cc1)O[C@@H]2c1ccccc1,-0.183,-2.19,0.947,2.54,0.422,0.122,0.21,1.21,1.88,1.59
COc1ccc(CCNC(=O)[C@@]2(c3ccc([N+](=O)[O-])cc3)CC(=O)N(CC34CC5CC(CC(C5)C3)C4)[C@@H]2c2ccc(CO)cc2)cc1,1.42,-3.38,0.614,0.581,0.084,-0.0202,0.2,-0.0281,0.299,0.155
CCOC(=O)C[C@H]1[C@H](OC(=O)c2ccc(C(=O)c3ccccc3)cc2)[C@@H](NC(=O)C2CCCCC2)c2cc(OCCCO)ccc2N1C(=O)c1ccccc1,1.34,-2.27,0.239,0.541,-0.0224,-0.0346,0.0483,-0.158,0.512,0.745
COc1ccc([Si](C)(C)[C@H]2[C@H](CCn3cc(CCO)nn3)O[C@@]3(C(=O)N(Cc4ccc(N5CCOC5=O)cc4)c4ccccc43)[C@@H]2C)cc1,0.469,-4.2,-0.129,0.122,0.0117,-0.124,0.0469,0.0581,1.03,1.27
COCCOC(=O)N1C(=O)[C@@]2(c3cc(C#CC4=CCCCC4)ccc31)[C@H](C(=O)NC[C@H](O)c1ccccc1)[C@H]1C(=O)O[C@H](c3ccccc3)[C@H](c3ccccc3)N1[C@@H]2c1ccc(O)cc1,1.38,-1.84,0.693,1.1,0.274,-0.163,-0.0055,0.996,0.949,1.13
COC(=O)[C@@]1(Cc2ccccc2)[C@H]2c3cc(C(=O)N(C)C)n(Cc4cc(C)n(C)n4)c3C[C@H]2CN1C(=O)c1ccccc1,1.02,-0.995,-0.279,1.8,0.908,-0.319,-0.465,-0.199,3.2,0.285
COCCOC(=O)N1C(=O)[C@@]2(c3cc(C#CCNC(N)=O)ccc31)[C@H](c1ccccc1OCCO)N1[C@H](c3ccccc3)[C@H](c3ccccc3)OC(=O)[C@H]1[C@@H]2C(N)=O,1.18,-0.733,0.54,0.451,0.664,0.0253,-0.229,-0.314,-0.0837,1.18
N#Cc1ccc(NN2C(C(O)c3cccs3)C=CC3C(=O)N(c4ccccc4)C(=O)C32)cc1 (stereo not given),0.809,-0.0582,0.268,0.41,0.314,0.0709,-0.0977,1.43,1.52,0.122
CC(=O)Nc1cc(Br)ccc1C(=O)O,0.688,-0.0912,-0.229,0.908,0.762,-0.096,0.0556,-0.122,-0.134,0.424
CCCCC(O)C1C=CC2C(=O)N(C3CCCCC3)C(=O)C2N1Nc1ccc(OC)cc1 (stereo not given),1.4,-0.385,0.0786,1.05,0.304,-0.0405,0.13,0.712,0.624,0.914
COC(=O)C1=CC(CCCO)=CC(C2CC2)N(Cc2sc3ccccc3c2Cl)C=C1C(=O)OC (stereo not given),1.44,-2.53,0.101,1.49,0.952,0.168,0.441,0.838,1.74,1.84
O=C1C[C@]2(c3ccc([N+](=O)[O-])cc3)C(=O)N(CC(F)(F)F)c3cc(CO)ccc3[C@H]2N1CC12CC3CC(CC(C3)C1)C2,0.193,-0.156,-0.211,-0.28,-0.285,-0.147,-0.229,-0.364,-0.371,0.224
Cc1cc(C)cc(N2C(=O)CS(=O)(=O)C2c2cccc([N+](=O)[O-])c2)c1 (stereo not given),-0.489,-0.0865,0.39,1.47,0.395,-0.15,0.108,0.549,1.23,1.25
NC(=O)NCC#Cc1ccc2c(c1)[C@]1(C(=O)N2)[C@H](C(=O)NC[C@H](O)c2ccccc2)[C@H]2C(=O)O[C@H](c3ccccc3)[C@H](c3ccccc3)N2[C@@H]1c1ccc(O)cc1,1.38,-0.257,0.691,2,0.916,0.551,0.456,0.921,1.45,2.19
CN(C)C(=O)[C@@]1(CCC(=O)OC(C)(C)C)N=C(c2ccc(OCCCO)cc2)O[C@H]1c1ccccc1,1.49,-1.01,-0.964,1.03,1,0.0733,0.357,0.546,1.41,0.575
CC(C)(C)OC(=O)CC[C@@]1(C(=O)NCCN2CCOCC2)N=C(c2ccc(OCCCO)cc2)O[C@@H]1c1ccccc1,0.925,0.988,0.356,1.59,0.53,0.0095,-0.138,-0.193,0.414,2.08
CC(C)OC(=O)CC(=O)CC(O)c1ccc(C#N)cc1 (stereo not given),0.443,-0.259,-0.461,-1.49,-1.46,-0.0405,-0.156,-0.397,1.67,1.75
O=C1OCC=C[C@H]2OC34C=CCN(c5ccc6ccccc6c5)C(=O)[C@H]3N(CCCO)C(=O)[C@@H]4[C@@H]12 (stereo not given in full),-0.522,-0.805,-0.842,-0.0892,0.172,-0.124,-0.15,0.135,0.208,-0.871
CC(=CC1CCCCC1)[C@@H](NC(=O)c1ccc(C(F)(F)F)cc1)c1ccc(-c2ccccc2)cc1,-0.778,-1.04,-0.886,0.605,0.636,-0.0735,0.151,0.506,-0.204,0.48
COC(=O)[C@@]1(Cc2ccccc2N=[N+]=[N-])COC(c2ccc(OCCCO)cc2)=N1,1.02,-0.0499,-0.675,0.238,0.0554,-0.15,0.333,0.0531,0.852,1.4
COC(=O)[C@@]1(Cc2ccccc2)[C@H]2c3cc(C(=O)N4CCCC4)n(Cc4ccc(C)o4)c3C[C@H]2CN1C(=O)c1ccccc1,0.114,-1.82,-0.334,1.58,-0.149,-0.213,-0.214,-0.153,0.618,0.326
CC(C)C(=C=CC[C@@H](O)c1ccccc1OCCO)C[C@@H](O)c1ccccn1,0.752,-1.14,0.28,-0.178,-0.34,-0.0751,-0.0553,-0.158,-0.221,0.125
